Experimental data: PubChem BioAssay AID1159580 (chemical genetic matrix, 2015)
Out of some 5,500 compounds screened, about 2,000 (36%) were called active. Roughly 18% stayed inconclusive and do not appear here. Cut-off read from the data, not from the text of the source: active = normalized growth mostly below about 0.91 (no sharp cut-off); inconclusive = no clear call, values can overlap the other calls; inactive = mostly above about 0.92. The list shows a part of the results.

Assay: chemical genetic growth profiling, strain panel (AID 1159580);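 note: tested at 20 µM; growth read once vehicle control cultures reached saturation at 30 °C; 1 = growth at the plate median or of vehicle wells; lower values mean less growth of the strain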
Settings: growth OD

Measured: normalized growth

CCn1cc(C(=O)O)c(=O)c2cc(F)c(N3CCNCC3)nc21
inactive: S. cerevisiae deletion strains, locus YJR066W, strain TOR1, active compounds read low 0.976 | S. cerevisiae deletion strains, locus YJR075W, strain HOC1, active compounds read low 1.01 | S. cerevisiae deletion strains, locus YKL009W, strain mrt4, active compounds read low 1.01 | S. cerevisiae deletion strains, locus YKL068W, active compounds read low 1.01 | S. cerevisiae deletion strains, locus YKL085W, strain MDH1 (second series), active compounds read low 1.01 | S. cerevisiae deletion strains, locus YKL085W, strain MDH1, active compounds read low 1.01 | S. cerevisiae deletion strains, locus YKL160W, strain elf1, active compounds read low 1 | S. cerevisiae deletion strains, locus YKL190W, strain CNB1, active compounds read low 1.02 | S. cerevisiae deletion strains, locus YKR001C, strain vps1, active compounds read low 1.02 | S. cerevisiae deletion strains, locus YKR026C, strain gcn3, active compounds read low 0.989 | S. cerevisiae deletion strains, locus YKR091W, strain srl3, active compounds read low 0.983 | S. cerevisiae deletion strains, locus YLL001W, strain dnm1, active compounds read low 0.991 | S. cerevisiae deletion strains, locus YLL026W, active compounds read low 0.992 | S. cerevisiae deletion strains, locus YLL041C, strain sdh2, active compounds read low 0.964 | S. cerevisiae deletion strains, locus YLR027C, strain aat2, active compounds read low 0.989 | S. cerevisiae deletion strains, locus YLR039C, strain RIC1, active compounds read low 1.01 | S. cerevisiae deletion strains, locus YLR058C, strain SHM2, active compounds read low 1.02 | S. cerevisiae deletion strains, locus YLR102C, strain apc9, active compounds read low 1.01 | S. cerevisiae deletion strains, locus YLR113W, strain HOG1, active compounds read low 1.08 | S. cerevisiae deletion strains, locus YLR221C, strain rsa3, active compounds read low 0.984 | S. cerevisiae deletion strains, locus YLR258W, strain gsy2, active compounds read low 0.987 | S. cerevisiae deletion strains, locus YLR262C, strain YPT6 (second series), active compounds read low 0.945 | S. cerevisiae deletion strains, locus YLR262C, strain YPT6, active compounds read low 1.03 | S. cerevisiae deletion strains, locus YLR268W, strain sec22, active compounds read low 1.01 | S. cerevisiae deletion strains, locus YLR320W, strain mms22, active compounds read low 0.999 | S. cerevisiae deletion strains, locus YLR330W, strain CHS5, active compounds read low 1.01 | S. cerevisiae deletion strains, locus YLR342W, strain FKS1 (second series), active compounds read low 1.03 | S. cerevisiae deletion strains, locus YLR342W, strain FKS1, active compounds read low 0.981 | S. cerevisiae deletion strains, locus YLR357W, strain rsc2, active compounds read low 0.897 | S. cerevisiae deletion strains, locus YLR370C, strain arc18, active compounds read low 0.975 | S. cerevisiae deletion strains, locus YLR371W, strain rom2, active compounds read low 1.02 | S. cerevisiae deletion strains, locus YLR384C, strain iki3, active compounds read low 0.983 | S. cerevisiae deletion strains, locus YLR418C, strain cdc73, active compounds read low 1.01 | S. cerevisiae deletion strains, locus YML016C, strain PPZ1, active compounds read low 1.01 | S. cerevisiae deletion strains, locus YML032C, strain rad52, active compounds read low 1.02 | S. cerevisiae deletion strains, locus YML120C, strain ndi1, active compounds read low 0.983 | S. cerevisiae deletion strains, locus YML124C, strain tub3, active compounds read low 1.01 | S. cerevisiae deletion strains, locus YMR058W, strain fet3, active compounds read low 0.982 | S. cerevisiae deletion strains, locus YMR078C, strain ctf18, active compounds read low 1 | S. cerevisiae deletion strains, locus YMR125W, strain sto1, active compounds read low 0.973 | S. cerevisiae deletion strains, locus YMR129W, active compounds read low 0.981 | S. cerevisiae deletion strains, locus YMR205C, strain PFK2, active compounds read low 1.01 | S. cerevisiae deletion strains, locus YMR223W, strain ubp8, active compounds read low 1.02 | S. cerevisiae deletion strains, locus YMR231W, strain pep5, active compounds read low 0.991 | S. cerevisiae deletion strains, locus YMR307W, strain GAS1, active compounds read low 1.02 | S. cerevisiae deletion strains, locus YNL067W, strain RPL9B, active compounds read low 1 | S. cerevisiae deletion strains, locus YNL071W, strain lat1, active compounds read low 0.968 | S. cerevisiae deletion strains, locus YNL153C, strain GIM3, active compounds read low 0.99 | S. cerevisiae deletion strains, locus YNL183C, strain NPR1, active compounds read low 0.982 | S. cerevisiae deletion strains, locus YNL209W, strain ssb2, active compounds read low 0.971 | S. cerevisiae deletion strains, locus YNL233W, strain BNI4, active compounds read low 0.978 | S. cerevisiae deletion strains, locus YNL248C, strain rpa49, active compounds read low 0.989 | S. cerevisiae deletion strains, locus YNL250W, strain rad50, active compounds read low 1.03 | S. cerevisiae deletion strains, locus YNL271C, strain bni1, active compounds read low 1.02 | S. cerevisiae deletion strains, locus YNL298W, strain CLA4, active compounds read low 1.01 | S. cerevisiae deletion strains, locus YNL307C, strain MCK1, active compounds read low 1.02 | S. cerevisiae deletion strains, locus YNL322C, strain KRE1 (second series), active compounds read low 0.976 | S. cerevisiae deletion strains, locus YNR049C, strain mso1, active compounds read low 0.981 | S. cerevisiae deletion strains, locus YNR052C, strain pop2, active compounds read low 1.02 | S. cerevisiae deletion strains, locus YOL006C, strain TOP1, active compounds read low 1.02 | S. cerevisiae deletion strains, locus YOL012C, strain htz1 1.02 | S. cerevisiae deletion strains, locus YOL147C, strain pex11, active compounds read low 1.02 | S. cerevisiae deletion strains, locus YOR001W, strain rrp6, active compounds read low 0.987 | S. cerevisiae deletion strains, locus YOR061W, strain CKA2, active compounds read low 1.02 | S. cerevisiae deletion strains, locus YOR069W, strain VPS5, active compounds read low 1.01 | S. cerevisiae deletion strains, locus YOR070C, strain gyp1, active compounds read low 0.993 | S. cerevisiae deletion strains, locus YOR080W, strain dia2, active compounds read low 0.993 | S. cerevisiae deletion strains, locus YOR083W, strain WHI5, active compounds read low 0.99 | S. cerevisiae deletion strains, locus YOR106W, strain vam3, active compounds read low 0.988 | S. cerevisiae deletion strains, locus YOR136W, strain idh2, active compounds read low 1.01 | S. cerevisiae deletion strains, locus YOR144C, strain elg1, active compounds read low 1.01 | S. cerevisiae deletion strains, locus YOR184W, strain ser1, active compounds read low 1.02 | S. cerevisiae deletion strains, locus YOR231W, strain MKK1, active compounds read low 1.05 | S. cerevisiae deletion strains, locus YOR265W, strain rbl2, active compounds read low 0.986 | S. cerevisiae deletion strains, locus YOR270C, strain vph1, active compounds read low 0.991 | S. cerevisiae deletion strains, locus YOR290C, strain snf2, active compounds read low 0.961 | S. cerevisiae deletion strains, locus YOR316C, strain cot1, active compounds read low 1.02 | S. cerevisiae deletion strains, locus YPL051W, strain arl3, active compounds read low 0.994 | S. cerevisiae deletion strains, locus YPL078C, strain atp4, active compounds read low 0.984 | S. cerevisiae deletion strains, locus YPL106C, strain sse1, active compounds read low 0.947 | S. cerevisiae deletion strains, locus YPL240C, strain hsp82, active compounds read low 0.977 | S. cerevisiae deletion strains, locus YPL241C, strain CIN2, active compounds read low 1.01 | S. cerevisiae deletion strains, locus YPL256C, strain CLN2, active compounds read low 1.04 | S. cerevisiae deletion strains, locus YPR119W, strain clb2, active compounds read low 1.01 | S. cerevisiae deletion strains, locus YPR141C, strain kar3, active compounds read low 1.01 | S. cerevisiae deletion strains, locus YPR163C, strain tif3, active compounds read low 1.03 | S. cerevisiae deletion strains, locus YPR167C, strain met16, active compounds read low 1.01 | S. cerevisiae deletion strains, strain wtn01, active compounds read low 1.01 | S. cerevisiae strains, strain wild type, active compounds read low 1.02
